Screen size: about 85,000 compounds; about 440 (0.52%) showed an effect of 50% or more. The entries come from a sample that favours strong results as a whole.
Experiment: In vitro enzyme assay to detect hydrolysis of chlorophenol red-beta-D-[…] directly proportional to the number of Toxoplasma stably expressing beta-galactosidase
Type: functional, organism-based, Toxoplasma gondii
Design: scale not given: in the data most compounds retested in dose-response had high values

| SMILES | Percent Effect (50 µM) [%] | Percent Effect (10 µM) [%] |
| --- | --- | --- |
| CCOC(=O)C(O)c1cc(Br)c2c(c1)OCO2 (stereo not drawn) | 60.1 |  |
| CC(=O)Nc1ncc(S(=O)(=O)Nc2ccc(F)cc2)s1 |  | 2.51 |
| Cc1ccc(CN(CCCn2ccnc2)Cc2c[nH]cn2)s1.O=C(O)CC(O)(CC(=O)O)C(=O)O |  | 27.23 |
| COCCC(=O)N(C)C(C)Cc1ncccc1C (stereo not drawn) | -3.603 |  |
| CCC(N)c1cccc(OC)n1 (stereo not drawn) | -11.92 |  |
| N#CCC(=O)Nc1ccccc1I | 0.5556 |  |
| CC(=O)Nc1ncc(S(=O)(=O)Nc2cccc(O)c2)s1 |  | 62.29 |
| Nc1cccnc1NCc1cccnc1 | 56.86 |  |
| CC(C(=O)N1CCOCC1)N1CCC(CO)CC1 (stereo not drawn) | -3.94 |  |
| C[C@H](N)c1ccc(Cl)s1 | 6.702 |  |
| CC(=O)c1ccc(Br)o1 | 1.756 |  |
| COCc1nc(CCN)no1 | -5.41 |  |
| CCCc1nc(NCCCn2ccnc2)c2c(n1)c(C)nn2CC |  | 67.95 |
| O=C(NCCc1cccs1)c1cc[nH]n1 | 7.034 |  |
| CCc1cc(=O)[nH]c(-c2ccc(NCCC(C)O)nc2)n1 (stereo not drawn) |  | 3.239 |
| CCN(CC)S(=O)(=O)c1cc2c3c(c1)c(C)cc(=O)n3CC2 |  | -2.001 |
| CCc1c(C)nc(-n2nc(C3CC3)cc2NC(C)=O)[nH]c1=O |  | -1.935 |
| O=C(NC1CCCc2[nH]c(=O)ccc21)c1cc(Br)c[nH]1 (stereo not drawn) | 33.46 |  |
| Cc1ccc(C(=O)N2CCN(c3nccs3)CC2)o1 | 7.068 |  |
| Cc1ccc(NC(=O)CN(C)C2CC[S+]([O-])CC2)cc1 (stereo not drawn) | -6.954 |  |
| CCN(CC)Cc1nnnn1-c1ccccc1 | 68.75 |  |
| COc1ccc(N2Cc3nc(N)ncc3C2=O)cc1 |  | 9.612 |
| CN(C)C(=O)CN(C)c1ncc(C(F)(F)F)cc1Cl | 0.3926 |  |
| CCc1nc(NCCCn2cccn2)c2c(n1)c(C)nn2C |  | 7.651 |
| CCC(CO)Nc1ncc(C(F)(F)F)cc1Cl (stereo not drawn) | -11.03 |  |

| SMILES | Percent Effect (50 µM) [%] | Percent Effect (10 µM) [%] |
| --- | --- | --- |
| COc1cccc(-c2cccc(N3CCC(N[C@@H]4CCOC4)CC3)c2)c1 |  | 25.91 |
| CCN1CCN(CC(=O)Nc2ccc(OC)cc2)CC1 | 6.454 |  |
| CC(C)Cn1cc(NC(=O)N2CCC(O)C2)cn1 (stereo not drawn) | 99.23 |  |
| O=C(NCCSC1CCCC1)c1cnccn1 |  | 0.9702 |
| CCn1nc(C)c(NC(=O)c2cc(NC(=O)C3CC3)n(C)n2)c1C |  | 0.1763 |
| N#Cc1ccc(S(=O)(=O)N2CCCO2)c(Cl)c1 | 6.897 |  |
| Cc1cnccc1NCCNC(=O)Cc1ccccn1 | -14.36 |  |
| NCCN1CCc2c(Cl)cccc2C1=O | 17.2 |  |
| CCn1cc(C(=O)NCc2ccc(CNC)cc2)cn1 | -1.69 |  |
| CC(Nc1ccc(C#N)cn1)c1ccc2c(c1)OCO2 (stereo not drawn) | 3.939 |  |
| CC(C(=O)N1CCCC1)N1CCN(c2nc[nH]n2)CC1 (stereo not drawn) | 16.6 |  |
| CCCOC(C)C(=O)NCCc1noc(CO)n1 (stereo not drawn) | -15.52 |  |
| CCCc1nc(C)cc(NCCO)n1 | 22.28 |  |
| NS(=O)(=O)CC1CCN(C(=O)Nc2ccccc2)CC1 | 13.92 |  |
| COCC1(C(=O)N2C[C@@H](N)C[C@H]2C(=O)NC(C)C)CC1 | -6.582 |  |
| CC(=O)Nc1nc(CC(=O)NCc2ccco2)cs1 | -28.1 |  |
| COc1ccccc1NCC(=O)NCC(C)(O)C(C)C (stereo not drawn) | 0.7495 |  |
| CCn1nc(C)c(C(C)NC(=O)c2cccc(NCC(=O)O)c2)c1C (stereo not drawn) |  | -6.268 |
| O=C(NC1CCc2ccc(F)cc21)c1c[nH]nn1 (stereo not drawn) | 10.36 |  |
| NCC(=O)Nc1ccccc1 | 0.1294 |  |
| CCOc1ccc(Cl)cc1C(N)=O | -6.805 |  |
| N#CCCNC(=O)CN1CCCCC1 | -2.214 |  |
| Cc1ccc(NC(=O)CCCNC(=O)C2CC2)cc1 | 98.6 |  |
| CCc1cnc(CNC(=O)NCc2cnn(C)c2)s1 | -4.497 |  |
| CCC(=O)N1CCN(c2ncnc3c(C)nn(C)c23)CC1 |  | 7.071 |

| SMILES | Percent Effect (50 µM) [%] | Percent Effect (10 µM) [%] |
| --- | --- | --- |
| CCC(C)C(=O)NCCCn1nc(C)cc1C (stereo not drawn) |  | 6.68 |
| CN(Cc1cc2cc(F)ccc2[nH]1)c1cc(C2CCCNC2)ncn1 (stereo not drawn) |  | 38.81 |
| CCNC(=O)CNc1nccc(OC)n1 | 5.07 |  |
| O=C(NCc1ccc2c(c1)OCO2)n1ccnc1 | 96.82 |  |
| CN(Cc1cnn(C)c1)C(=O)CN1CCCC(Cn2cncn2)C1 (stereo not drawn) |  | 96.23 |
| O=C(NC1CCNC1)C1CCC1 (stereo not drawn) | 7.426 |  |
| Cc1nnc(NC(=O)N(CCO)C2CC2)s1 | -4.304 |  |
| CCN(CC)c1nc2nc[nH]c(=O)c2s1 | -4.057 |  |
| CC(C)N1CCC(c2n[nH]cc2-c2ccnc(N)c2)C1 (stereo not drawn) |  | 18.38 |
| NCc1cccc(CN2CCCC2=O)c1 | -4.942 |  |
| C1Cc2nc(CCNc3nc(C4CC4)nc4c3CCNCC4)sc2C1 |  | 77.67 |
| COCCC1CN(C(=O)c2ccc(C)c(F)c2)CCO1 (stereo not drawn) | -2.005 |  |
| OC1CN(Cc2ccc(OCc3ccccn3)cc2)C1 | -10.4 |  |
| Cc1noc(C)c1S(=O)(=O)N(C)Cc1ccoc1 | -13.17 |  |
| COC(=O)Cc1cccc(NC(=O)CC2CC2)n1 | 2.915 |  |
| Clc1ccccc1C1(c2ccnc(-c3ncccn3)n2)CCNCC1 |  | 5.922 |
| O=C(Nc1cnccn1)c1ccc(F)cn1 | 3.391 |  |
| CC(=O)Nc1ncc(S(=O)(=O)Nc2cccc(C)c2)s1 |  | 60.94 |
| Cc1ccc(C(=O)NCC(C)(C)N(C)C)cn1 | -0.683 |  |
| CC(=O)Nc1ccc(-n2cncn2)nc1 | -6.105 |  |
| CCCN1CCC(Cc2noc(C3CCNC3)n2)CC1 (stereo not drawn) | 2.055 |  |
| COc1ccc(C(C)Nc2nc3c(C)nn(C)c3c(=O)n2C)cc1 (stereo not drawn) |  | 18.77 |
| Cc1nc2ccccc2nc1NCc1cccc(OCC2CCCO2)c1 (stereo not drawn) |  | 17.15 |
| NCCC(=O)Nc1ccccc1 | 99.48 |  |
| CNc1cc(-c2cccc(OC)c2OC)nc(N)n1 | 50.78 |  |

| SMILES | Percent Effect (50 µM) [%] | Percent Effect (10 µM) [%] |
| --- | --- | --- |
| OC1(c2ccccc2Cl)CCNCC1 | 6.16 |  |
| CC1(C)CNCCC(=O)C1 | -1.716 |  |
| O[C@@H]1CCC[C@H]1n1cccn1 | 27.87 |  |
| O=C(NCc1ccnc(NC2CC2)c1)C1CCCCC1 | 17 |  |
| Cc1ccc(CNC(=O)N2Cc3ccccc3C2)cn1 | -21.35 |  |
| O=C(N1CCOCC1)[C@@]12CCO[C@@H]1CCN(C1CCCCC1)C2.O=C(O)C(F)(F)F |  | -8.917 |
| CCN1CC2(CC1=O)CN(Cc1cccs1)CCN(C(=O)C(C)C)C2 (stereo not drawn) |  | -4.777 |
| N#Cc1ccc(N2CCOC2=O)nc1 | 0.2325 |  |
| Cc1cnc(N)nc1NCC(O)CN1CCCCC1 (stereo not drawn) | 10.92 |  |
| CCOC(=O)C1(C(C)C)CCN(C(=O)c2cn[nH]c2)C1 (stereo not drawn) | -4.733 |  |
| Cc1cncc(C(=O)Nc2sc(C)cc2C(N)=O)c1 | 2.925 |  |
| Cc1noc(CN(C)Cc2cncn2C(C)C)n1 | -12.13 |  |
| CCS(=O)(=O)N1CCC(NC(=O)c2ccc(Cl)o2)CC1 | -2.927 |  |
| CC(C)c1cc(NC(=O)c2ccc([S+]([O-])C(C)C)cc2)[nH]n1 (stereo not drawn) |  | 54.78 |
| COc1ccc(S(=O)(=O)N2CCN(C)CC2)c(C)c1C | 5.644 |  |
| COC(=O)c1ccc(CN2CCCC(CO)C2)cc1 (stereo not drawn) | -14.35 |  |
| OCc1nnc2n1N=C(c1ccc(Cl)cc1)CS2 | -7.844 |  |
| CC(C(N)=O)N1CCN(C(=O)c2ccc(Br)cc2)CC1 (stereo not drawn) | 3.88 |  |
| CC(C)n1nc2c(cc1=O)CN(c1ncnc3ccsc13)CC2 |  | 9.432 |
| CSCc1ccc(C(=O)N(C)Cc2cnccn2)o1 | 98.35 |  |
| CNC(=O)c1cccc(NCc2nc(C)cs2)n1 | -1.003 |  |
| Cn1cc(CN2CCn3cc(Cn4cccn4)nc3C2)cn1.O=C(O)C(F)(F)F |  | 96.45 |
| COCc1ccccc1C(=O)N1CCCC(O)C1 (stereo not drawn) | 58.79 |  |
| O=C(CSc1nnc[nH]1)NCc1ccc(Br)c(F)c1 | -12.01 |  |
| CC(C)(C)OC(=O)N(CCNS(=O)(=O)N1CCOCC1)C1CC1 |  | -6.418 |

| SMILES | Percent Effect (50 µM) [%] | Percent Effect (10 µM) [%] |
| --- | --- | --- |
| CC(C)OCCN1CCN(C(=O)c2cc[nH]n2)CC1 | -2.714 |  |
| CC(N)C1(N2CCOCC2)CCCC1 (stereo not drawn) | -11.55 |  |
| Cc1ccc(NC(=O)CN2CCNCC2)c(C)c1 | -5.303 |  |
| COCC1CCN(Cc2ccc(NC(C)=O)cc2)C1 (stereo not drawn) | -11.02 |  |
| N[C@@H]1CC[C@H](C(=O)NCc2csc(N3CCCC3)n2)C1 | 62.86 |  |
| Cc1c(S(=O)(=O)NC2CC2)cc2c(C)cc(=O)n3c2c1CCC3 |  | 69.29 |
| Cc1ocnc1CNC(=O)c1ccon1 | 99.22 |  |
| O=C([C@@H]1CCO[C@@H]2CCN(CC3CC3)C[C@H]21)N1CCCCO1 |  | 96.45 |
| COC(=O)C1CCN(C(=O)C2CCCO2)CC1 (stereo not drawn) | -8.272 |  |
| CN(C)C(=O)c1ccc2ncnc(N3CCCC3)c2c1 | -3.186 |  |
| CNC(=O)NC(=O)CCN1CCCC(C(F)(F)F)C1 (stereo not drawn) | -7.84 |  |
| Cc1ccc(C(CCNCCN(C)C)C2CCOC(C)(C)C2)cc1.O=C(O)C(=O)O (stereo not drawn) |  | 5.223 |
| COc1c(C(=O)NCc2cnn(C)c2C)nnn1Cc1ccccc1 |  | 65.52 |
| CC(C)Cn1cc(NC(=O)N2CCCC2)cn1 |  | -15.58 |
| COc1ccc(CNC(=O)CC2CCNC2)c(OC)c1 (stereo not drawn) | -8.79 |  |
| Cc1ccc(C(=O)N2CCN(c3nccn3C)CC2)o1 | 58.26 |  |
| Cc1ccc(C(=O)N2CCN(C(C)C(N)=O)CC2)s1 (stereo not drawn) | 98.87 |  |
| COc1cc(CN)cc(Br)c1OC | 0.1756 |  |
| Cc1cc(CN2CCOC(Cn3nc(C)cc3C)C2)on1 (stereo not drawn) |  | -42.92 |
| Cc1ccccc1-n1cnnc1SCCOCC1CCCO1 (stereo not drawn) |  | -4.234 |
| C[C@@H](CO)NC(=O)NCC1CCN(CC(F)(F)F)CC1 | -3.478 |  |
| Cn1nccc1C(N)=O | -25 |  |
| CC(C)(C)NCc1ccc(OCc2ccc3c(c2)OCCO3)cc1.Cl |  | -4.151 |

Reference: ChEMBL document CHEMBL3988442, “University of Dundee, Small-Polar-MMV Screening Library” (2021)
